Hits are enriched below; roughly 3% of the tested compounds scored in any of these assays.
aSyn UTR inh – MLPCN primary screen, SNCA 5' untranslated region; AID 1813, 2009; alpha-synuclein 5'UTR reporter, inhibitor activity; inhibition, % (tested at 7.5 µM); 300,000 compounds, 0.82% hits; in the data active = inhibition above about 60%; inconclusive = no clear call, values can overlap the other calls;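 note: H4 neuroglioblastoma cells stably carrying SNCA 5'UTR luciferase fusion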
CSC inhib – cancer stem cell viability inhibitors, primary screen, luminescence; cancer stem cell-like cells viability; 300,000 compounds, 1.1% hits; inhibition, % at 7.5 µM; in the data active = inhibition above about 75%; inconclusive = no clear call, values can overlap the other calls; tested in HMLE shEcad cells
KLF5 inh – KLF5 expression inhibitors, primary screen, DLD-1 cells, luminescence; 290,000 compounds, 0.23% hits; AID 1700, 2009; DLD-1 KLF5 promoter-luciferase reporter; inhibition, % at 5 µM;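 active = inhibition above a per-plate limit of that plate's mean compound inhibition plus 3 SD, cut at about 60% in these data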;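 note: higher means less KLF5 promoter-driven luciferase light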
IEC-6 tox – cytotoxicity in IEC-6 intestinal epithelial cells, primary screen, cytotoxicity control for KLF5 inhibitor project, cell-based, luminescence. AID 1825, 2009. IEC-6 cytotoxicity, luminescence viability. inhibition, % at 5 µM. 290,000 compounds, 0.78% hits; in the data active = inhibition above about 22%
SKKanGAS inh – S. pyogenes SKKanGAS growth inhibitors in kanamycin, primary screen, streptokinase expression inhibitor project, SKKanGAS strain, BacTiter-Glo luminescence; 6 h; inhibition, % at 7.5 µM; 300,000 compounds, 1.3% hits; AID 1662, 2009;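 active = mean replicate score, as percent of positive control median, at least 50; inconclusive = mean below 50 but one replicate at or above 50; inactive = mean and every replicate below 50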;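 note: strain carries kanamycin resistance gene driven by streptokinase promoter and grows in 40 µg/ml kanamycin; loss of luminescence reflects streptokinase promoter inhibition or plain growth inhibition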
Of the large screens only hits and unclear results are named; the others gave an inactive call.

CC(=O)Nc1ccc(C#Cc2ccc(NC(C)=O)cc2)cc1	aSyn UTR inh 74, SKKanGAS inh 84
O=C(NCc1nc(-c2ccc(C(F)(F)F)cc2)no1)Nc1cc(Cl)cc(Cl)c1	CSC inhib 134, SKKanGAS inh 109
COc1ccc(/C=C/C(=O)NC(=S)NNC(=O)c2ccco2)cc1	SKKanGAS inh 78
O=C1/C(=C/c2c[nH]c3ccccc23)CCC/C1=C\c1c[nH]c2ccccc12	SKKanGAS inh 59
CCN(CC)CCOc1ccc(Br)cc1	none
CC(C)c1ccc(S(=O)(=O)/N=C2\C=C(NS(=O)(=O)c3ccccc3)C(=O)c3ccccc32)cc1	none
Cc1cc(Cl)ccc1NC(=S)NCCc1ccc(Cl)cc1	none
O=Cc1cccn1Cc1ccccc1[N+](=O)[O-]	none
CC(C)(C)c1ccc(C(=O)NC(=O)COC(=O)c2ccc(Br)o2)cc1	none (no result: aSyn UTR inh, KLF5 inh, IEC-6 tox, SKKanGAS inh)
O=C(OCCN1C(=O)c2cccc3c(N4CCOCC4)ccc(c23)C1=O)c1ccc(Cl)cc1Cl	aSyn UTR inh 99
CCOc1cc(CNc2ccc3c(c2)OCCO3)cc(Br)c1OCC(N)=O	none
CCCCCCCC(=O)NNC(=O)c1c(O)c2ccccc2n(CC)c1=O	SKKanGAS inh 98.6
O=C(CSc1nc2ccccc2c(=O)n1-c1ccc(OC(F)F)cc1)NC1CC1	none (no result: aSyn UTR inh, KLF5 inh, IEC-6 tox, SKKanGAS inh)
COc1ccc(CNC(=O)Cc2cccs2)cc1	none
C/C(=N\Nc1nc(-c2ccccn2)nc2ccccc12)c1ccc(F)cc1	aSyn UTR inh 75, CSC inhib 82
Cc1cc2occ(CC(=O)NC3=NCCS3)c2cc1C(C)C	SKKanGAS inh 65
CCN1CCN(Cc2ccc(NC(=O)c3cc(NC(=O)c4cc(C)on4)cc(OC)c3)cc2C(F)(F)F)CC1	none
CCOC(=O)/C(=N/Nc1ccccc1)c1csc(Nc2ccccc2)n1	CSC inhib 107, SKKanGAS inh 91
Cc1ccc(C(=O)N/N=C\C=C\c2ccc(Br)cc2)cn1	none
COc1ccc(NC(=O)C(=O)NCC2CCCN2S(=O)(=O)c2ccc(C)cc2)cc1 (centres undefined)	aSyn UTR inh 91 (no result: KLF5 inh, IEC-6 tox)
COc1cccc(-c2coc3c(C)c4oc(=O)c(CCC(=O)O)c(C)c4cc23)c1	SKKanGAS inh 51
COC(=O)c1ccc(CN(c2ccc(C(=O)O)c(O)c2)S(=O)(=O)c2ccc(Cl)c([N+](=O)[O-])c2)cc1	CSC inhib 92, SKKanGAS inh 55
COc1ccc2cc(/C=C/C(=O)N3CCN(CC(=O)N4CCCCCC4)CC3)ccc2c1	none
CC1=NN(c2nc(-c3ccc(C)cc3)cs2)C(=O)C1N=Nc1ccccc1O (centres undefined)	aSyn UTR inh 63
FC(F)Sc1ccc(NC(=S)NC(c2ccccc2)c2ccccc2)cc1	SKKanGAS inh 126
CC(C)N1CCc2c(sc(NC(=O)c3ccc4ccccc4c3)c2C(N)=O)C1	CSC inhib 79
O=c1oc2ccccc2cc1-c1cn2ccccc2n1	aSyn UTR inh 98
COc1ccc2nc(C3CCCCC3)nc(C3CCCCC3)c2c1	SKKanGAS inh 90 (no result: KLF5 inh, IEC-6 tox)
CCC(C)Sc1cccc(-c2nc3cc(C)ccn3c2NCc2ccccc2)c1 (centres undefined)	CSC inhib 123 (no result: KLF5 inh, IEC-6 tox)
CCCNC(=O)Cc1c(C)oc2ccccc12	none
Cc1cccc(CC2CC(=O)N(c3nc4ccccc4s3)C2=O)c1 (centres undefined)	none
O=C(NN1C(=O)C2C(c3ccccc3)C=CC(c3ccccc3)C2C1=O)c1cccc(Br)c1 (centres undefined)	none
c1ccc(CCNc2nc(-c3ccccn3)nc3ccccc23)cc1	SKKanGAS inh 113
COc1ccc(NC(=O)c2c[nH]n3c(=O)cc(C4CCN(C(=O)OC(C)(C)C)CC4)nc23)cc1Cl	SKKanGAS inh 52
COc1ccc(CCN(C)Cc2c(O)ccc3ccccc23)cc1OC	none
COc1ccc(COc2ccccc2C(=O)Nc2ccccn2)cc1[N+](=O)[O-]	none
O=C(COC(=O)c1ccc([N+](=O)[O-])o1)Nc1ccc2c(c1)OCO2	none (no result: aSyn UTR inh, KLF5 inh, IEC-6 tox, SKKanGAS inh)
O=C(COc1ccccc1)Nc1ccc(-c2ccc(N3CCOCC3)nn2)cc1	none (no result: KLF5 inh, IEC-6 tox)
O=C(Cc1ccccc1)NNC(=S)NC(=O)c1cccs1	aSyn UTR inh 75.4, SKKanGAS inh 79.4
O=C(Nc1ccccc1)Nc1ccc(O)c2ccccc12	CSC inhib 98 (no result: KLF5 inh, IEC-6 tox)
CCOC(=O)c1c(C)[nH]c(C(=O)N/N=C\c2ccccc2O)c1C	aSyn UTR inh 87, CSC inhib 79
C=CCn1cc(/C=N/Nc2nc3ccccc3[nH]2)c2ccccc21	CSC inhib 92, IEC-6 tox 23
CCOC(=O)c1[nH]c(C)c(C(=O)Nc2ccc(C)c(Cl)c2)c1C	none
NS(=O)(=O)c1cccc(NC(=O)Cn2nc(C(=O)O)c3ccccc3c2=O)c1	none
O=[N+]([O-])c1ccc(O)c(/C=N/NC(=S)Nc2ccc(Cl)cc2Cl)c1	CSC inhib 76, SKKanGAS inh 117
CC(=O)Nc1ccc2[nH]c3ccccc3c2c1	none
CCc1ccc(N(CC(=O)Nc2nc3ccc(C)cc3s2)S(=O)(=O)c2c(C)noc2C)cc1	CSC inhib 106
O=C(NN=C(c1ccccc1)c1ccccn1)c1ccccc1	none (no result: aSyn UTR inh, KLF5 inh, IEC-6 tox, SKKanGAS inh)
CCN(C(=O)CCN1C(=O)S/C(=C\c2ccccc2)C1=O)C1CCS(=O)(=O)C1 (centres undefined)	none
CCc1ccc(S(=O)(=O)/N=C2\C=C(NS(=O)(=O)c3ccccc3)C(=O)c3ccccc32)cc1	SKKanGAS inh 63 (no result: CSC inhib)
Cc1ccsc1/C=C/c1ccc2cccc(O)c2n1	CSC inhib 92, SKKanGAS inh 101
Cc1cc(OCC(=O)Nc2ccc(CN3CCOCC3)cc2)c2c(C)c(C)c(=O)oc2c1	none
Cc1ccc2nc(-c3cccnc3)c(Nc3ccccc3C)n2c1	none
Brc1ccc(Nc2ncnc3[nH]ncc23)cc1	SKKanGAS inh 52.1
C=CCn1c(=O)c(C(=O)NCc2ccccc2)c(O)c2ccccc21	SKKanGAS inh 54.5
O=C(CNC(=O)c1ccccc1F)N/N=C/c1ccc2c(c1)OCO2	none
O=C(NN=C1CCC(=NNC(=O)c2ccccn2)CC1)c1ccccn1	none (no result: aSyn UTR inh, CSC inhib, SKKanGAS inh)
COC(=O)[C@]1(C)N[C@H](CN(C)C(=O)c2ccccc2)[C@@H]2C(=O)N(C)C(=O)[C@@H]21	none (no result: aSyn UTR inh, KLF5 inh, IEC-6 tox, SKKanGAS inh)
CC(C)(C)OC(=O)N1CCC(c2cc(=O)n3[nH]cc(C(=O)Nc4ccc(F)c(Cl)c4)c3n2)CC1	SKKanGAS inh 68 (no result: CSC inhib)
O=C(CN1C(=O)CCC1=O)c1ccc(-c2ccccc2)cc1	none
Cn1c(=S)[nH]c(=O)c2ncc(=O)[nH]c21	none
COC(=O)c1ccc(S(=O)(=O)c2ccc(Cl)cc2)c(N)c1	none
c1ccc(CN2CCN(c3nc(-c4ccccn4)nc4ccccc34)CC2)cc1	none
O=C1CC(NC(=O)C(F)(F)F)=NN1c1ccccc1	none
COCCN=c1scc(-c2cccs2)n1/N=C/c1ccc(O)c(O)c1O	aSyn UTR inh 67

Screens from PubChem.
